Each structure is given as a SMILES string. “And” between values parts separate entries of the source, which are not always exact repeats. Equal values may be shown once. Records with an inconclusive call do not appear. The source made the active and inactive calls. For most assays here, the call rests on the fitted dose curve; in most records, active means well fitted curve in the direction sought with a large enough effect; inconclusive means small, poorly fitted or top-dose-only effect, or another doubt; inactive means no such curve, though single readings can be large; an effect the other way counts as inactive or inconclusive.

What is called AC50 is the concentration giving half of the maximal activity seen.

Assay [1] is described as follows: Immunotoxin (HA22) sensitization/mitigation study. Vehicle arm (PBS) (AID 1159510; call rule not given here; further: potency means the concentration at half of the fitted maximal effect).
The nature of assay [2]: Immunotoxin (SS1P) sensitization/mitigation study. Vehicle arm (DMEM) (AID 1159513; call rule not given here; further: potency means the concentration at half of the fitted maximal effect).
Assay [3] is described as follows: High-throughput drug toxicity screening in the BPDCN cell line Gen2.2 (AID 1224824; call rule not given here;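 further: cells exposed to compounds for 48 h before reading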). To be noted: Gen2.2 BPDCN cells; at 45.8 µM (top of the series). The method in brief: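 CellTiter-Glo luminescence after 48 h compound exposure of Gen2.2 cells; percent activity set with DMSO as 100% and bortezomib (9.2 uM final) as 0%. Cells seeded at 500 per well, RPMI + 10% FBS, 37 °C.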

Assay [4] can be described thus: qHTS assay for measurement of the activity of small molecule inhibitors on Zika virus induced Caspase-3 activity in human iPSC derived neural progenitor cells (hNPCs) (AID 1224857). Further: % of control where 0% means no effect; nearly all actives have a fitted effect of over 65% in size. In short, it runs like this: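 In medium with heparin 2 ug/ml and cyclopamine 2 uM, hNPCs (350 cells/well) received compound for one hour and then Zika virus at 2 FFU/cell; caspase activity was measured by Caspase-Glo 3/7 luminescence 6 h post-infection.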
For orientation: qHTS replaces the single test concentration by a dilution series.

Assay [5] is described as follows: qHTS assay for measurement of the activity of small molecule inhibitors on Zika virus induced Caspase-3 activity in human astrocytoma cells (AID 1224859).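 Further: plate controls were ZIKV-infected untreated cells for no effect and uninfected cells for full effect.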 In short, it runs like this: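 A cell-based luminescent caspase-3/7 assay used SNB-19 cells infected with ZIKV (2 FFU/cell) for 6 h following 1 h compound pretreatment.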
Assay [6] is described as follows: qHTS Screen of the MIPE 4.0 Collection Against Ewings Sarcoma (TC71) (AID 1259253). Further: nearly all actives have a fitted effect of over 40% in size. Further: potency means the concentration at half of the fitted maximal effect. In short, it runs like this: (§1)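 Log-phase cells in RPMI with 5% FBS attached for 4 h, then received compounds as a titration for 48 h at 37C, 5% CO2. Viability was read by CellTiter-Glo luminescence and normalized to DMSO and no-cell wells.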
A short description of assay [7]: qHTS Screen of the MIPE 4.0 Collection Against Ewings Sarcoma (EW8) (AID 1259255). Further: nearly all actives have a fitted effect of over 35% in size. Further: potency means the concentration at half of the fitted maximal effect.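 On viability: 100% = DMSO-treated cells and 0% = medium-only wells without cells.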 In short, it runs like this:
as §1

A short description of assay [8]: Identifying Small Molecule Inhibitors of Pancreatic Cancer Stem Cells (A2780, Spheroid) (AID 1259357). Further: potency means the concentration at half of the fitted maximal effect.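 Further: spheroids pre-formed over 14 days in stem cell medium on hydrogel; compound exposure lasted 48 h before the ATP luminescence read.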 The following applies: Potency: A2780 spheroid viability. In short, it runs like this: (§2)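 Spheroids grown 14 days in stem cell media on nonadherent hydrogel before screening; cells attached 4 h, then compound exposure 48 h at 37C, 5% CO2. CellTiter-Glo luminescence normalized to DMSO (no inhibition) and no-cell wells (full inhibition).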

A short description of assay [9]: Identifying Small Molecule Inhibitors of Pancreatic Cancer Stem Cells (SN12C, Spheroid) (AID 1259360). Further: potency means the concentration at half of the fitted maximal effect. To be noted: Potency: SN12C spheroid viability. The method in brief: as §2
Assay [10] can be described thus: Identifying Small Molecule Inhibitors of Pancreatic Cancer Stem Cells (A278, Adherent) (AID 1259361). Further: nearly all actives have a fitted effect of over 35% in size. In short, it runs like this: (§3)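 Spheroids grown 14 days in stem cell media on hydrogel-coated nonadherent plates; 2D lines seeded directly. Compounds added after 4 h attachment, 48 h at 37C, 5% CO2; CellTiter-Glo luminescence normalized to DMSO (no inhibition) and no-cell wells (full inhibition).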

A short description of assay [11]: Identifying Small Molecule Inhibitors of Pancreatic Cancer Stem Cells (SN12C, Adherent) (AID 1259358).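 Further: cell survival measured after 48 h of compound exposure.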 Further: potency means the concentration at half of the fitted maximal effect. The method in brief:
as §3

The conditions of assay [12]: Ebola virus entry assay, reporter ratio channel; AC50: Channel type: primary unless noted; outcome: Channel type: primary unless noted.
Assay [13] is described as follows: qHTS assay to identify small molecule inhibitors of chordoma cells - UCH-1 (AID 1259355). Further: nearly all actives have a fitted effect of over 55% in size. Further: potency means the concentration at half of the fitted maximal effect. The method in brief: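 Cells (800/well) were seeded and left overnight at 37 C, 5% CO2, then treated with drugs at 15 concentrations plus a combination mix of auranofin, camptothecin, doxorubicin, rubitecan and topotecan. Viability after 48hr was read by CellTiter-Glo luminescence.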

Assay [14] in a line: qHTS assay to identify small molecule inhibitors of chordoma cells - UCH-2 (AID 1259356). Further: potency means the concentration at half of the fitted maximal effect.
A short description of assay [15]: Identifying Small Molecule Inhibitors of Pancreatic Cancer Stem Cells (Panc1, Spheroid) (AID 1259359).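 Further: compound exposure lasted 48 h before reading.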 The method in brief: as §2

Take `CN(C)CCN(C)CCc1ccc(Cl)c(Cl)c1`: the Potency in assay [1] and in assay [9] was 18.7 µM (active) in each case. Also, the Potency result in assay [2], in assay [4], in [6], in assay [7] and in assay [8] was “inactive” throughout. For the same compound, the cell viability, % of control (lower = more cytotoxic) in assay [3] was 137%. Besides, the result in [5] was inactive. In addition, in assay [10], the IC50 (viability decrease) result was “inactive”.

`CC(C)n1c(C=C[C@H](O)C[C@H](O)CC(=O)O)c(-c2ccc(F)cc2)c2ccccc21`: the Potency was 8.33 µM (active) in [1] and 9.35 µM (active) in assay [2].

As for `COC[C@H]1OC(=O)c2coc3c2[C@@]1(C)C1=C(C3=O)C2CCC(=O)[C@@]2(C)C[C@H]1OC(C)=O` (stereo not given in full), the Potency was 5.9 µM (active) in assay [1], 16.6 µM (active) in [2] and 18.7 µM (active) in assay [9]. In addition, the Potency entry in [4] and in [11] was “inactive” in each case. The outcome in assay [5] was inactive. Besides, the IC50 (viability decrease) in assay [10] was 23.5 µM (active).

As for `C[C@H]1O[C@@H](O[C@H]2[C@@H](O)C[C@H](O[C@H]3[C@@H](O)C[C@H](O[C@H]4CC[C@@]5(C)[C@H](CC[C@@H]6[C@@H]5CC[C@]5(C)[C@@H](C7=CC(=O)OC7)CC[C@]65O)C4)O[C@@H]3C)O[C@@H]2C)C[C@H](O)[C@@H]1O`, in assay [12], the half-maximal activity concentration (AC50) is 0.708 µM (active). Besides, the call in assay [5] was inactive. Also, the Potency in assay [13] was 112 nM (active); in assay [14], 46.1 nM (active).

Regarding `C[C@@H]1[C@@H](C(=O)C[C@H]2O[C@@H]3O[C@]4(C)CC[C@@H]5[C@H](C)CC[C@@H]([C@H]2C)[C@@]35OO4)O[C@@H]2O[C@]3(C)CC[C@H]4[C@H](C)CC[C@@H]1[C@@]24OO3`, the Potency in assay [1] was 0.0264 µM (active); in [2], 0.209 µM (active); in [6], 4.69 µM (active); in [7], 743 nM (active). Besides, the cell viability, % of control (lower = more cytotoxic) in assay [3] worked out at 9%. Moreover, in assay [4], the Potency result was “inactive”. Further, in [5], the outcome was inactive.

As to `Cc1ccc(-n2nc(C(C)(C)C)cc2NC(=O)Nc2ccc(OCCN3CCOCC3)c3ccccc23)cc1`, in assay [12], the AC50 is 20 µM (active). Moreover, the Potency in [1] is 10.5 µM (active). Also, the Potency result in assay [2] is “inactive”.

As to `Clc1ccc(COC(Cn2ccnc2)c2ccc(Cl)cc2Cl)cc1` (stereo not given), the AC50 in assay [12] was 3.55 µM (active). In addition, the call in assay [5] was inactive. Besides, the Potency result in assay [13] and in assay [14] was “inactive” throughout.

Consider `Cc1cc(SCc2sc(-c3ccc(C(F)(F)F)c(F)c3)nc2C)ccc1OCC(=O)O`, for which the cell viability, % of control (lower = more cytotoxic) in [3] was determined as 144%. Further, the Potency in assay [6] was 23.5 µM (active). In addition, the Potency result in assay [11] is “inactive”. In addition, in assay [15], the compound was called inactive. In addition, the IC50 (viability decrease) result in assay [10] was “inactive”.

With `CC(C)(C)CC(C)(C)c1ccc(O)cc1`, the AC50 in assay [12] is 17.8 µM (active) and 15.8 µM (active). Moreover, the Potency result in assay [4], in assay [13] and in assay [14] was “inactive” each time. In addition, in [5], the call was inactive.

Consider `O=C(O)C(=O)c1cn(Cc2ccccc2)c2ccc(-c3ccc(OC(F)(F)F)cc3)cc12`, for which the Potency in [1] is 23.5 µM (active); in [9], 18.7 µM (active). In addition, the cell viability, % of control (lower = more cytotoxic) in assay [3] was determined as 171%. Moreover, the Potency result in [4] and in assay [7] was “inactive” in each case. Further, the compound was classed as inactive in assay [5] and in assay [15].

Regarding `c1ccc2c(c1)Nc1ccccc1S2`, the outcome in assay [12] and in [5] was inactive. Moreover, the Potency result in [4], in [13] and in assay [14] was “inactive” in each case.

As to `CCCCC/C=C\C/C=C\C/C=C\C/C=C\CCCC(=O)NC1CC1`, the Potency entry in assay [1], in [2], in assay [11] and in [9] was “inactive” throughout.

With `CC(O)(CS(=O)(=O)c1ccc(F)cc1)C(=O)Nc1ccc(C#N)c(C(F)(F)F)c1` (stereo not given), the Potency entry in assay [2], in assay [4] and in [11] was “inactive” throughout. The cell viability, % of control (lower = more cytotoxic) in assay [3] turned out to be 9.43%. Moreover, in [5], the result was inactive. The Potency in assay [6] is 2.35 µM (active); in assay [7], 3720 nM (active).

For the compound `CO[C@@H](C(=O)N1Cc2[nH]nc(NC(=O)c3ccc(N4CCN(C)CC4)cc3)c2C1)c1ccccc1`, the figures for the Potency in assay [1] and in [2] were 0.332 µM (active) and 23.5 µM (active), respectively.

Turning to `CC(CCc1ccccc1)NC(C)C(O)c1ccc(O)cc1` (stereo not given), the concentration at half-maximal activity (AC50) in assay [12] is 35.5 µM (active). Also, the Potency result in [4] and in assay [14] was “inactive” throughout. Besides, the outcome in assay [5] was inactive.

Regarding `C=C(C)[C@H]1Cc2c(ccc3c2O[C@@H]2COc4cc(OC)c(OC)cc4[C@@H]2C3=O)O1`, the half-maximal activity concentration (AC50) in assay [12] was 8.91 µM (active). For the same compound, the cell viability, % of control (lower = more cytotoxic) in [3] stood at 45.8%. The Potency entry in assay [4] and in assay [14] was “inactive” in each case. Further, the compound was called inactive in [5]. Moreover, the values for the Potency in assay [6] and in assay [7] were 4.69 µM (active) and 2960 nM (active), respectively.

With `CC(C)C[C@H](NC(=O)[C@H](CCc1ccccc1)NC(=O)CN1CCOCC1)C(=O)N[C@@H](Cc1ccccc1)C(=O)N[C@@H](CC(C)C)C(=O)[C@@]1(C)CO1`, the AC50 in assay [12] is 0.708 µM (active). The figures for the Potency in assay [1] and in [2] were 0.0015 µM (active) and 0.0418 µM (active), respectively.

In the case of `CS(=O)c1ccc(-c2nc(-c3ccc(F)cc3)c(-c3ccncc3)[nH]2)cc1` (stereo not given), the Potency result in assay [1] and in [2] was “inactive” each time.

For `CC1=C(/C=C/C(C)=C/C=C/C(C)=C/C(=O)Nc2ccc(O)cc2)C(C)(C)CCC1`, the AC50 in assay [12] was 39.8 µM (active). Moreover, the Potency in [1] was 1.87 µM (active); in [2], 23.5 µM (active).

With `CCCN1CCC[C@@H]2Cc3nc(N)ncc3C[C@H]21`, the AC50 in [12] was 39.8 µM (active). Besides, the Potency result in assay [4], in assay [13] and in assay [14] was “inactive” in each case. The compound was called inactive in [5].

For the compound `C[C@@H]1[C@@H](CC(C[C@H]2O[C@@H]3O[C@]4(C)CC[C@@H]5[C@H](C)CC[C@@H]([C@H]2C)[C@@]35OO4)C[S+](=O)([O-])c2ccc(COC(=O)N(C)C)cc2)O[C@@H]2O[C@]3(C)CC[C@H]4[C@H](C)CC[C@@H]1[C@@]24OO3` (stereo not given in full), the Potency is 0.0332 µM (active) in assay [1]; 0.418 µM (active) in assay [2]; 0.332 µM (active) in assay [6]; 264 nM (active) in [7]; 59 nM (active) in [8]; 118 nM (active) in [11]. In assay [3], the cell viability, % of control (lower = more cytotoxic) was 15.5%. Besides, in assay [4], the Potency entry was “inactive”. Further, the compound was called inactive in [5]. The IC50 (viability decrease) in [10] is 0.0418 µM (active).

Consider `C#CCOC(C(=O)OCCN(C)C)(c1ccccc1)c1ccccc1`, for which the concentration at half-maximal activity (AC50) in [12] was 14.1 µM (active). For the same compound, the Potency result in [4], in [13] and in assay [14] was “inactive” in each case. Further, the result in assay [5] was inactive.

`CCn1cc(C(=O)O)c(=O)c2ccc(C)nc21`: the result in [12] was inactive. Moreover, the Potency entry in [4] is “inactive”.

On to `CN1C[C@H](CNC(=O)OCc2ccccc2)C[C@@H]2c3cccc4c3c(cn4C)C[C@H]21`, for which the half-maximal activity concentration (AC50) in assay [12] is 3.98 µM (active). Also, the result in assay [5] was inactive. Further, the Potency result in assay [13] and in assay [14] was “inactive” in each case.

As to `Oc1ccc(Cl)cc1Cc1ccccc1`, the concentration at half-maximal activity (AC50) in assay [12] was 10 µM (active) and 14.1 µM (active). Moreover, the Potency entry in [4], in assay [13] and in [14] was “inactive” each time. Moreover, in assay [5], the compound was called inactive.

For the compound `C=CC(=O)Nc1cc2c(Nc3ccc(F)c(Cl)c3)ncnc2cc1OCCCN1CCOCC1`, the AC50 in assay [12] was 2.82 µM (active). Also, the results for the Potency in [1] and in [2] were 18.7 µM (active) and 26.4 µM (active), respectively.

These data come from PubChem BioAssay (NCATS).
